# G9a inh = inhibitors of human histone lysine methyltransferase G9a. G9a H3K9 monomethylation, AlphaScreen, 2 h. Potency, µM (series often up to 102 µM), inactives show at the top dose activity, negative = inhibition, usual class: inhibitors. actives 8.8% (n = 350,000). AID 504332; note: potency is the fitted concentration of half-maximal effect; nearly all actives have a fitted effect of over 75% in size
#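 Compounds were preincubated with 20 nM G9a for 15 min, after which biotinylated H3K9 peptide (500 nM) and SAM (20 uM) started a 2 h room-temperature reaction. Monomethylated product was quantified by antibody-based AlphaScreen chemiluminescence.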
# Sfp PPTase inh = blocks B. subtilis Sfp PPTase activity. Q9F4F7. Biochemical Sfp PPTase activity, qHTS. Potency, µM, inactives show largest response in the series, negative = inhibition, most hits filed as inhibitors. actives 3.5% (n = 310,000). AID 1490;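 note: the enzyme is Sfp with the accession as filed and its product quenches rhodamine fluorescence; potency is the fitted concentration of half-maximal effect; 0% = enzyme reaction without inhibitor and -100% = no enzyme wells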
#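 Fluorescence-quenching assay: 15 nM Sfp-PPTase preincubated 15 min at room temperature with compound, then 5 uM rhodamine-CoA and 12.5 uM BHQ-2-labelled YbbR peptide added. Fluorescence (ex 525/em 598 nm) read at start and after 30 min; difference gives rate.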
# CCT chaperon mod = cytosolic chaperonin activity modulation | purified chaperonin ATPase assay, HTRF ADP detection, 30 min | activity change, % (no concentration beside the values), hits read low | actives 0.3% (n = 360,000); in the data active = activity change below about -30%
#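 Enzyme 40 or 20 nM (batch-dependent) in Tris pH 7.4/KCl/MgCl2/DTT; cpd 76 uM single point; ATP 10 uM; 30 min 37 °C; Transcreener ADP HTRF detection, 30 min RT; ratio 665/615.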
# VDR inhibitor = vitamin D3 receptor (human) inhibition. VDR-SRC2-3 peptide fluorescence polarization, 2 h. Potency, µM, for the others: max response, negative = inhibition, hits mostly inhibitors. actives 0.93% (n = 400,000); note: potency is the fitted concentration of half-maximal effect
#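 Compounds are added to VDR with labelled SRC2-3 coactivator peptide and held 2 h at room temperature. Inhibition of the VDR–peptide interaction is then read as a change in fluorescence polarization.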
# PLK1 PBD inh = inhibitors of human PLK1 polo-box domain binding; Plk1 PBD binding of FITC phosphopeptide, fluorescence polarization; actives 2.8% (n = 360,000); P53350; AID 720504; Potency, µM, without a hit: max response, negative = inhibition, hits mostly inhibitors; note: potency is the fitted concentration of half-maximal effect; series mostly up to about 57 µM; nearly all actives have a fitted effect of over 65% in size
# Target sequence (P53350 whole entry, looked up, the tested form may be a part): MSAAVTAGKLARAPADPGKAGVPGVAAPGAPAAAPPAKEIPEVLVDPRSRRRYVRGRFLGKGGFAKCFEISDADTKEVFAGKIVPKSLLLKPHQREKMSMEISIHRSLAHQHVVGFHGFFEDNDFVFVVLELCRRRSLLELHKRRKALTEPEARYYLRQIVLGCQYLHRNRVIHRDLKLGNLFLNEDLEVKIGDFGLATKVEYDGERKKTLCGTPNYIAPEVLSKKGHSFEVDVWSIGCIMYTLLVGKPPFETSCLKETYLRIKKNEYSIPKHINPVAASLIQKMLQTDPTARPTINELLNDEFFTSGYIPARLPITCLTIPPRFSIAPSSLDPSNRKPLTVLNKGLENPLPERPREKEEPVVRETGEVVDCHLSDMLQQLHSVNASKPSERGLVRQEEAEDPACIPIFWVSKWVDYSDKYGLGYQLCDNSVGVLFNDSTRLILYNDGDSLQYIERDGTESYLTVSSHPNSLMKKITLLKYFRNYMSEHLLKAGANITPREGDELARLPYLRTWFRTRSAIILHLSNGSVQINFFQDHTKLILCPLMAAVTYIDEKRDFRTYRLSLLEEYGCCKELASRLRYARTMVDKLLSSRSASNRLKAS
# MmCpn inh = inhibitors of Methanococcus maripaludis chaperonin TRiC (MmCpn); purified Mm-Cpn ATPase, ADP Transcreener TR-FRET; Potency, µM (highest dose often 76.9 µM), without a hit: top-dose activity, negative = inhibition, most hits filed as inhibitors; actives 0.031% (n = 330,000); AID 504842; note: potency is the fitted concentration of half-maximal effect; nearly all actives have a fitted effect of over 80% in size
#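 25 nM Mm-CPN + cpd, 10 min 37°C; + 10 uM ATP, 30 min 37°C; buffer 30 mM Tris pH 7.4, 100 mM KCl, 5 mM MgCl2, 1 mM DTT; Transcreener ADP HTRF detection 30 min RT.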
# Starred values were filed as active, the others as inactive; ? = inconclusive; nt = no result given; [ ] = another dose, or the depositor's remark. Hits are enriched below; roughly 10% of the tested compounds scored in any of these assays. Unless noted, calls come from the whole dose curve; as a rule, active = well fitted curve in the direction sought with a large enough effect; inconclusive = small, poorly fitted or top-dose-only effect, or another doubt; inactive = no such curve, though single readings can be large; an effect the other way counts as inactive or inconclusive. Unless noted, % is set by controls: 0 for no effect and ±100 for the full control effect.
SMILES,G9a inh,Sfp PPTase inh,CCT chaperon mod,VDR inhibitor,PLK1 PBD inh,MmCpn inh
Cc1sc2nc(C3CC3)nc(N3CCN(C(=O)c4ccc(F)cc4)CC3)c2c1C,45µM*,-21%,3,-7%,-9%,-7%
COC(=O)C1=C(C)N(Cc2ccccc2)C(=NCc2cccc(C(F)(F)F)c2)N[C@H]1c1cccc(C(F)(F)F)c1,nt,?,0,5%,-14%,-1%
Cn1c(SCC(=O)c2ccc(O)c(O)c2)nnc1-c1ccccc1,6%,79µM*,-2,-20%,-2%,2%
COC(=O)c1ccc(NC(=O)CCS(=O)(=O)c2ccc3c(c2)NC(=O)C(C)S3)cc1 (stereo not drawn),29%,15%,-3,?,6µM*,0%
CC1(C)CC2(C)Nc3ccccc3N2C(=S)N1 (stereo not drawn),6%[59 µM],-17%,0,-4%,1%,0%
COc1ccc(OCC(=O)NC(=S)N2CCCc3ccccc32)cc1,?,56µM*,-2,?,?,-1%
COc1ccc(Oc2ncc3ncc(=O)n(Cc4ccc(F)cc4)c3n2)cc1,-5%[12.7 µM],7%,nt,-6%,nt,nt
O=C(O)CCc1ccc(-c2ccccc2)n1-c1cccc(Br)c1,16µM*,nt,nt,?,nt,nt
Cc1cc(S(=O)(=O)N2CCC(N3CCCCC3)CC2)ccc1-n1cnnn1,50µM*,1%,-4,-21%,3%,-1%
Cc1ccc2nc3c(cc2c1)CN(Cc1ccco1)C(=NCC1CCCO1)S3 (stereo not drawn),?,?,-1,?,27µM*,-3%
CCOC(=O)C1CCN(C(=O)CC(NS(=O)(=O)c2ccc(OC)cc2)C(C)C)CC1 (stereo not drawn),-22%[59 µM],-8%,-4,?,3.8µM*,1%
O=C(O)c1ccc(Nc2cc(Cl)c3nonc3c2[N+](=O)[O-])cc1,35µM*,35µM*,0,20µM*,4.7µM*,-4%
OCc1nn2c(c1Br)NC(c1ccccc1)CC2C(F)(F)F (stereo not drawn),-1%[59 µM],8%,-3,?,7.5µM*,-1%
Cc1cc(=O)nc2c3ccccc3n(CC(=O)NCCCN3CCOCC3)n12,15%,15%,0,?,19µM*,-2%
O=C(C1CCCN(C2CC(=O)N(c3ccc(Cl)cc3)C2=O)C1)N1CCCC1 (stereo not drawn),79µM*,5%,-3,-18%,-7%,-6%
O=C(O)c1cccc(-n2c(-c3cnccn3)n[nH]c2=S)c1,10µM*,28µM*,3,-8%,-15%,0%
NCc1c(O)ccc2ccccc12,7.9µM*,13%,nt,nt,nt,-3%
CC(C)(c1cc(Br)c(O)c(Br)c1)c1cc(Br)c(O)c(Br)c1,6%[0.501 µM],nt,0,-10%,27µM*,1%
Cc1cccc(-c2noc(-c3ccc(NCc4ccccc4)c([N+](=O)[O-])c3)n2)c1,-25%[59 µM],nt,nt,14%,nt,nt
CCOC(=O)Cc1csc(N/N=C/c2cccc([N+](=O)[O-])c2)n1,-3%,-19%,-2,-8%,-2%,-24%
N#Cc1cccc(-c2nccc(NCc3cccnc3)n2)c1,15%[0.501 µM],2%,nt,-8%,nt,nt
Cc1cc(C)cc(NC(=O)CCc2nnc3n(CC(C)C)c(=O)c4ccccc4n23)c1,1%[59 µM],nt,nt,-3%,nt,nt
COC(=O)C1(C(=O)OC)C/C=C\Cc2ccccc2[C@@H]1C[N+](=O)[O-],nt,-16%,nt,-17%,nt,nt
Cc1ccc2c(CC(=O)Nc3c(C(=O)c4ccc(C)c(F)c4)oc4ccccc34)coc2c1,-34%[59 µM],nt,nt,15%,nt,nt
CCOc1ccc(N2C(=O)C3C(c4ccccc4F)NN(C(=O)c4ccc(C)cc4)C3C2=O)cc1 (stereo not drawn),50µM*,6%,1,2%,-18%,-2%
Clc1ccc2c(N/N=C/c3ccccc3Br)ccnc2c1,27%[59 µM],-29%,-5,1%,4%,1%
O=C(NNS(=O)(=O)c1ccccc1)c1cccc(F)c1,8%[0.501 µM],35µM*,0,-4%,-8%,-10%
CCS(=O)(=O)N1CCN(S(=O)(=O)c2ccccc2[N+](=O)[O-])CC1,-7%,7%,2,12%,5%,0%

# Assay outcomes (PubChem BioAssay)
